Source: PubChem BioAssay
The source made the active and inactive calls.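 The calls were made as follows, unless noted: active = fluorescence slope higher than the sample average by over 3 SD (cut at about -0.22 in these data, passing the limit was not always enough); inactive = the rest.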

Experiments:
[1] = inhibitors of TNFa-induced NFkB p65 translocation, primary screen, imaging, HUVEC, MLSMR starter and 10KST1 sets (AID 438;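 active = inhibition above 20% together with a positive visual image hit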;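 also: compound added about 3h40 before a 20 min TNFalpha stimulation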;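 as to inhibition: signal is the nuclear over cytoplasmic p65 intensity ratio per well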); settings: HUVEC TNFa-induced p65 nuclear translocation; cell count: measured here: nuclei count (cytotoxicity indicator), at 2.08 µM; inhibition: at 2 µM, stronger effect = higher value, 0% TNFa-plus-vehicle, 100% no-TNFa wells
[2] = inhibitors of mutant huntingtin aggregation, primary screen, imaging, exon1htt(103Q)mCFP cells, high-content imaging (AID 483;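 active = visual image review flags a hit and inhibition of aggregation exceeds 20%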;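 also: compound exposure lasted 3 days before fixation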;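 as to nuclei count: percent of the per-plate median nuclei count of sample wells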); settings: exon1htt(103Q)mCFP cell line, aggregate imaging, at 2 µM; inhibition of aggregation: stronger effect = higher value; nuclei count: measured here: cell count, toxicity
[3] = inhibitors of E-selectin induction by TNFa, primary screen, imaging, HUVEC, immunofluorescence, MLSMR starter and 10KST1 sets (AID 487;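 active = visually confirmed hit in the image check and inhibition above 20%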;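 as to inhibition: signal is fraction of cell area covered by stained E-selectin grains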;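 as to nuclei count: 100% = median nuclei count of all wells on the same plate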); settings: HUVEC TNFalpha-induced E-selectin immunofluorescence imaging, at 2 µM; inhibition: stronger effect = higher value; nuclei count: measured here: cell number, toxicity
[4] = molecular target: Voltage-gated potassium channel subunit beta-2 (Rattus norvegicus) (UniProt P62483); test: KvBeta enzyme negative modulators, primary screen, biochemical, NADPH fluorescence (AID 622); settings: recombinant KvBeta, 4-cyanobenzaldehyde reduction, at 10 µM, stronger effect = higher value;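 also: slope of raw intensity against log time taken from 70 to 1610 s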
Sequence of Voltage-gated potassium channel subunit beta-2 (Rattus norvegicus) (P62483 whole entry, looked up): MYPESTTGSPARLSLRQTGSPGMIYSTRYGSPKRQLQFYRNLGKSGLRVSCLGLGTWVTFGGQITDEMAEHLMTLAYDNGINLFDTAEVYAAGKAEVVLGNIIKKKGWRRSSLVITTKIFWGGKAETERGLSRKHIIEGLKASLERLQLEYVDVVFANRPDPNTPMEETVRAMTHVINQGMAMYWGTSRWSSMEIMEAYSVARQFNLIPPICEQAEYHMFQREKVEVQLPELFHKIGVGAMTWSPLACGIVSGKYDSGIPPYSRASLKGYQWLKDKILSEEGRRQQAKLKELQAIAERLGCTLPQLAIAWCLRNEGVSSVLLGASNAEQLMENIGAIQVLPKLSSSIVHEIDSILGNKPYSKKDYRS

[5] = molecular target: Voltage-gated potassium channel subunit beta-2 (Rattus norvegicus) (UniProt P62483); test: KvBeta positive modulators, primary screen, biochemical, NADPH fluorescence (AID 623;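 active = NADPH fluorescence slope more negative than the mean of all samples by about 3 SD, 99.7% confidence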;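 also: fluorescence intensity change per second fitted from 20 to 320 s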); settings: Recombinant KvBeta, NADPH fluorescence decrease slope, 10 min; at 10 µM; stronger effect = lower value
[6] = molecular target: Alpha-2C adrenergic receptor (Homo sapiens) (UniProt P18825); test: modulators of alpha2C/GIRK thallium flux, primary screen, cell-based, HEK293 alpha2C/GIRK1/2 (AID 624;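 active = fluorescence slope after compound addition differing from the mean of all screened samples at 99.7% confidence, in either direction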;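 also: slope of fluorescence ratio to pre-addition baseline per second over 15 to 24 s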); settings: thallium flux BTC fluorescence, at 10 µM, actives lie on both sides
Sequence of Alpha-2C adrenergic receptor (Homo sapiens) (P18825 whole entry, looked up): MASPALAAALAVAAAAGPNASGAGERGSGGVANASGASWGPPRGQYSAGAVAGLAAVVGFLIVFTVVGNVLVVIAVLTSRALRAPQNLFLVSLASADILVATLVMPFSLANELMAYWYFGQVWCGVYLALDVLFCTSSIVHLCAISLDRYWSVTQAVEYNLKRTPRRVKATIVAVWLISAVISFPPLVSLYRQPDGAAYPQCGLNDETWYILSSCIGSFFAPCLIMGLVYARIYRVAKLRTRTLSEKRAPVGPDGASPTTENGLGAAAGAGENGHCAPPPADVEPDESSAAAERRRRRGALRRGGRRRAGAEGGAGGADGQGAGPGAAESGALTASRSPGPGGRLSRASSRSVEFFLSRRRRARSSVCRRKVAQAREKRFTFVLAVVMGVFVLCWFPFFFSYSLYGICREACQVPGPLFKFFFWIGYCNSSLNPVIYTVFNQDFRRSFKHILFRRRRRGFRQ

[7] = inhibitors of Sendai virus-induced IRF3 signaling, primary screen, TLR/RLR signaling modifier project, cell-based, Sendai virus stimulus, luciferase, 10K MLSCN set (AID 602276;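 active = inhibition at or above 50% at 10 µM; inactive = inhibition below 50%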;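 also: firefly luciferase from ISG56 promoter only with Renilla not read in this screen; 0% = Sendai virus plus DMSO and 100% = medium plus DMSO without virus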); settings: HEK293 RL24 IRF3 luciferase reporter, at 10 µM, stronger effect = higher value
[8] = inhibitors of poly I:C-induced TLR3 signaling, primary screen, cell-based, poly I:C stimulus, luciferase, 10K MLSCN set (AID 602277;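 active = inhibition of the reporter signal at or above 50%; inactive = inhibition below 50%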); settings: HEK293-TLR3 RL24 IRF3 luciferase reporter, at 10 µM, stronger effect = higher value

## CCCn1cc(C(CC(=O)O)C(=O)O)c2ccccc21 (stereo not drawn)
[1]
  cell count: 319
  inhibition: 0.2% (inactive)
[2]
  inhibition of aggregation: 11% (inactive)
  nuclei count: 97.5%
[3]
  inhibition: -112% (inactive)
  nuclei count: 126%
[4]
  fluorescence slope: -0.399 (inactive)
[5]
  NADPH fluorescence slope: -3.1e-05 (inactive)
[6]
  slope: 0.00576 (inactive)
[7]
  inhibition: 13.9% (inactive)
[8]
  inhibition: 17.2% (inactive)

## CC1CCN(c2nc3c(c(=O)n(C)c(=O)n3C)n2Cc2ccccc2)CC1
[1]
  cell count: 666
  inhibition: -3.5% (inactive)
[2]
  inhibition of aggregation: -14.9% (inactive)
  nuclei count: 83.4%
[3]
  inhibition: -81.5% (inactive)
  nuclei count: 139%
[4]
  fluorescence slope: -0.39 (inactive)
[5]
  NADPH fluorescence slope: -6.1e-06 (inactive)
[6]
  slope: 0.00388 (inactive)
[7]
  inhibition: 12.3% (inactive)
[8]
  inhibition: 15.2% (inactive)

## CC1CCc2nn(CC(=O)NCCN3CCOCC3)cc2C1 (stereo not drawn)
[1]
  cell count: 605
  inhibition: 4% (inactive)
[2]
  inhibition of aggregation: -0.2% (inactive)
  nuclei count: 94.5%
[3]
  inhibition: 42.1% (inactive)
  nuclei count: 97%
[4]
  fluorescence slope: -0.612 (inactive)
[5]
  NADPH fluorescence slope: 5.1e-06 (inactive)
[6]
  slope: 0.00648 (inactive)
[7]
  inhibition: 7.91% (inactive)
[8]
  inhibition: 24.3% (inactive)

## COc1ccc(-c2ccc(-c3nnn(CC(C)=O)n3)cc2)cc1
[1]
  cell count: 277
  inhibition: -6.2% (inactive)
[2]
  inhibition of aggregation: -10.7% (inactive)
  nuclei count: 111%
[3]
  inhibition: -65% (inactive)
  nuclei count: 130%
[4]
  fluorescence slope: -0.516 (inactive)
[5]
  NADPH fluorescence slope: -4.2e-05 (inactive)
[6]
  slope: 0.00693 (inactive)
[7]
  inhibition: -41% (inactive)
[8]
  inhibition: -130% (inactive)

## O=C(c1ccccc1)c1ccncc1
[1]
  cell count: 391
  inhibition: 7% (inactive)
[2]
  inhibition of aggregation: -9.4% (inactive)
  nuclei count: 103%
[3]
  inhibition: -5.9% (inactive)
  nuclei count: 119%
[4]
  fluorescence slope: -0.399 (inactive)
[5]
  NADPH fluorescence slope: -2.9e-05 (inactive)
[6]
  slope: 0.0031 (inactive)
[7]
  inhibition: 19% (inactive)
[8]
  inhibition: 27.8% (inactive)

## CCN(CC)c1ccc(NC(=O)CN2CCN(CC(=O)Nc3ccccc3F)CC2)cc1
[1]
  cell count: 348
  inhibition: 3.1% (inactive)
[2]
  inhibition of aggregation: 5.8% (inactive)
  nuclei count: 104%
[3]
  inhibition: -45.9% (inactive)
  nuclei count: 113%
[4]
  fluorescence slope: -0.413 (inactive)
[5]
  NADPH fluorescence slope: -3.8e-05 (inactive)
[6]
  slope: 0.00308 (inactive)
[7]
  inhibition: 12.9% (inactive)
[8]
  inhibition: 19.4% (inactive)

## CCOC(=O)C1=C(c2ccccc2)NC(=O)NC1c1ccc(N(C)C)cc1 (stereo not drawn)
[1]
  cell count: 363
  inhibition: -0.5% (inactive)
[2]
  inhibition of aggregation: 14.6% (inactive)
  nuclei count: 86.7%
[3]
  inhibition: -131% (inactive)
  nuclei count: 118%
[4]
  fluorescence slope: -0.439 (inactive)
[5]
  NADPH fluorescence slope: -4.5e-05 (inactive)
[6]
  slope: 0.00395 (inactive)
[7]
  inhibition: 12.6% (inactive)
[8]
  inhibition: 29.3% (inactive)

## Cn1c(-c2ccccc2)cc(=O)c2ccccc21
[1]
  cell count: 419
  inhibition: -3.8% (inactive)
[2]
  inhibition of aggregation: 2.5% (inactive)
  nuclei count: 92.7%
[3]
  inhibition: -39.8% (inactive)
  nuclei count: 118%
[4]
  fluorescence slope: -0.457 (inactive)
[5]
  NADPH fluorescence slope: 3.9e-05 (inactive)
[6]
  slope: 0.00556 (inactive)
[7]
  inhibition: 9.11% (inactive)
[8]
  inhibition: 16.3% (inactive)

## Cn1c(=O)n(Cc2ccc(F)cc2)c(=O)c2c1nc1n2CCCN1Cc1ccccc1
[1]
  cell count: 698
  inhibition: 1.6% (inactive)
[2]
  inhibition of aggregation: -3.6% (inactive)
  nuclei count: 119%
[3]
  inhibition: -41.3% (inactive)
  nuclei count: 148%
[4]
  fluorescence slope: -0.448 (inactive)
[5]
  NADPH fluorescence slope: -6e-05 (inactive)
[6]
  slope: 0.00383 (inactive)
[7]
  inhibition: 7.62% (inactive)
[8]
  inhibition: 12.8% (inactive)

## N#Cc1ccc(-c2csc(NC(=O)C3CC3)n2)cc1
[1]
  cell count: 718
  inhibition: -9.6% (inactive)
[2]
  inhibition of aggregation: 33.4% (inactive)
  nuclei count: 93.9%
[3]
  inhibition: -25.2% (inactive)
  nuclei count: 116%
[4]
  fluorescence slope: -0.502 (inactive)
[5]
  NADPH fluorescence slope: -1.9e-05 (inactive)
[6]
  slope: 0.00647 (inactive)
[7]
  inhibition: -27.3% (inactive)
[8]
  inhibition: -86% (inactive)

## Cc1cc(C)n2nc(S(=O)(=O)N(C)c3ccccc3)nc2n1
[1]
  cell count: 679
  inhibition: -2.6% (inactive)
[2]
  inhibition of aggregation: 16.2% (inactive)
  nuclei count: 102%
[3]
  inhibition: -66.9% (inactive)
  nuclei count: 114%
[4]
  fluorescence slope: -0.568 (inactive)
[5]
  NADPH fluorescence slope: -5.7e-05 (inactive)
[6]
  slope: 0.00717 (inactive)
[7]
  inhibition: 7.86% (inactive)
[8]
  inhibition: 34.2% (inactive)

## Cc1nnc(N2C(=O)c3oc4ccccc4c(=O)c3C2c2ccco2)s1 (stereo not drawn)
[1]
  cell count: 804
  inhibition: -5.5% (inactive)
[2]
  inhibition of aggregation: 8.3% (inactive)
  nuclei count: 98.1%
[3]
  inhibition: -28.9% (inactive)
  nuclei count: 124%
[4]
  fluorescence slope: -0.579 (inactive)
[5]
  NADPH fluorescence slope: -2.5e-05 (inactive)
[6]
  slope: 0.00589 (inactive)
[7]
  inhibition: 12.3% (inactive)
[8]
  inhibition: 13.8% (inactive)

## COc1ccc(CN(C(=O)c2oc3ccccc3c2C)C2CCS(=O)(=O)C2)cc1 (stereo not drawn)
[1]
  cell count: 592
  inhibition: 1.7% (inactive)
[2]
  inhibition of aggregation: 7.1% (inactive)
  nuclei count: 87.3%
[3]
  inhibition: -5.9% (inactive)
  nuclei count: 102%
[4]
  fluorescence slope: -0.444 (inactive)
[5]
  NADPH fluorescence slope: 2.9e-05 (inactive)
[6]
  slope: 0.00692 (inactive)
[7]
  inhibition: -2.17% (inactive)
[8]
  inhibition: 8.82% (inactive)
